Reference: PubChem BioAssay

Assay: basal RPMI8226 viability, no added stimulus, profiling panel, cell-based, calcein-AM fluorescence, 48 h, PK04 Diversity Set (AID 1166);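 note: cells grown under basal conditions without added stimulus; test concentration not given here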
Details: RPMI8226 myeloma viability, higher = more signal
With C=C(CC1([C@@H](NP(=O)(c2ccccc2)c2ccccc2)[C@H]2C[C@@H]2CCCC)CC1)c1ccccc1 the z-score was -3.25. CC[C@@H]1C=C(C(=O)O)[C@H](c2ccc(Br)cc2)N1S(=O)(=O)c1ccc(C)cc1 gave a z-score of -1.13. C=C(CCCC)/C(=C/C[C@H](OC(C)=O)c1ccccc1OCCO)c1cc(C(=O)OC)ccc1OC showed a z-score of -1.93. Work on COC(=O)[C@@]1(Cc2ccc(OC)cc2)[C@H]2c3cc(C(=O)N(C)C)n(C)c3C[C@H]2CN1C(=O)c1ccccc1 yielded a z-score of -2.47. Molecule CN(C)CCCCCCNC(=O)[C@H]1C[C@H]2C(=O)N[C@@H](CCCCN)C(=O)N2[C@H]1c1cccc(OCCO)c1 has a z-score of -0.497. NC(=O)NCC#Cc1ccc2c(c1)[C@]1(C(=O)N2)[C@H](c2ccccc2OCCO)N2[C@H](c3ccccc3)[C@H](c3ccccc3)OC(=O)[C@H]2[C@@H]1C(=O)Nc1nc2ccccc2s1 showed a z-score of -0.048. CC1CC/C=C\[C@H]2OC34C=CCN(C(C)(C)C)C(=O)[C@H]3N(CCO)C(=O)[C@@H]4C2C(=O)O1 (some centres undefined) gave a z-score of -0.197. In the case of C=C(COC)/C(=C/C[C@H](OC(C)=O)c1ccc(CO)o1)c1cc(C(=O)OC)ccc1OC, the z-score was -0.0381. For CNS(=O)(=O)c1ccc(C)cc1, the z-score was 0.0427.
